Screens deposited in PubChem BioAssay by National Center for Advancing Translational Sciences (NCATS).
Rows were chosen to be rich in hits. Some 12% of all compounds tested hit in one or more screens of this group.
Shiga toxin inh: Shiga toxin inhibition. Vero cells, Shiga toxin protein synthesis inhibition reporter. inhibition, % at 38.7 µM. 9.2% of 290,000 active. AID 2315; in the data active means inhibition mostly above about 28%, no sharp cut-off; inactive means mostly below about 43%
Cycloheximide cs: affects cycloheximide protein synthesis inhibition readout, counter-screen. 12% of 300,000 active. max response, %. cell reporter, cycloheximide protein synthesis inhibition counterscreen; in the data active means max response mostly above about 13%, no sharp cut-off; inactive means mostly below about 14%; further: read at 38.3 µM for the half of the compounds with a filed dose
FMDV antiviral: antivirals against foot and mouth disease virus; FMDV antiviral cell-based qHTS; Potency, µM (highest dose often 57.9 µM), usual class: inhibitors; 1.2% of 410,000 active; AID 1159524; calls by dose curve; tested in HEK293T cells; further: read-out not given here; nearly all actives have a fitted effect of over 45% in size
Sm TGR block: inhibitors of Schistosoma mansoni thioredoxin glutathione reductase; Q962Y6; purified TGR, DTNB reduction, TNB absorbance 405 nm; Potency, µM (titrated, usually from 114 µM), most hits filed as inhibitors; 3% of 360,000 active; active means well fitted inhibition curve with a large enough effect; inconclusive means small, poorly fitted or top-dose-only effect; inactive means no such curve, though single readings can be large or run the other way; further: nearly all actives have a fitted effect of over 60% in size
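Kinetic colorimetric format: TGR-catalysed, NADPH-driven DTNB reduction monitored via TNB absorbance. Enzyme dispensed at 20 nM; compound exposure 15 min at room temperature before reaction start.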
Of the large screens only hits and unclear results are named; the others gave an inactive call.

Cc1cccc(NC(=O)C(=O)NCC(c2cccnc2)N2CCc3ccccc32)c1C (stereo not given)	none (no result: Shiga toxin inh, Cycloheximide cs)
COc1ccccc1NC(=O)C(Cc1ccccc1)NS(=O)(=O)c1ccc2c(c1)c(=O)n(C)c(=O)n2C (stereo not given)	none (no result: Shiga toxin inh, Cycloheximide cs)
CCNC(=S)N(Cc1ccco1)Cc1cc2cc3c(cc2[nH]c1=O)OCCO3	none
O=C1/C(=C/c2ccco2)N=C(N2CCCCC2)N1c1ccccc1	Sm TGR block 45µM
O=C(Nc1ccccc1)Nc1nc(-c2ccccc2)cs1	Cycloheximide cs 45
c1ccc(CNc2ccnc(-c3ccoc3)n2)cc1	none (no result: Shiga toxin inh, Cycloheximide cs, Sm TGR block)
O=C(Nc1ccc(Cl)cc1)C1CCCN(c2cnccn2)C1 (stereo not given)	Cycloheximide cs 24
CCc1ccc(-n2nc3cc(C)c(NC(=O)c4cccc5ccccc45)cc3n2)cc1	none (no result: Shiga toxin inh, Cycloheximide cs)
CC(O)CNc1nc2sc3c(c2c(=O)n1CCc1ccccc1)CCCCC3 (stereo not given)	Cycloheximide cs 18
Cc1ccc(C)c2[nH]c(=O)c(CN(CCN3CCOCC3)Cc3nnnn3CC3CCCO3)cc12 (stereo not given)	Sm TGR block 20µM
Cc1cccc(N2CN(Cc3cccnc3)CNC2=S)c1C	Cycloheximide cs 15.2
CNCCCOc1ccc2c(c1)CCC2	Cycloheximide cs 21.3
C[C@](N)(Cc1ccc(O)c(O)c1)C(=O)O	Sm TGR block 22µM
COc1nnc(-c2ccc(N3CCCCC3)c(NC(=O)c3ccccc3Cl)c2)c2ccccc12	FMDV antiviral inconclusive (no result: Shiga toxin inh, Cycloheximide cs)
CCOc1ccc(NS(=O)(=O)c2ccc3[nH]cc(C(=O)N4CCCCCC4)c(=O)c3c2)cc1	none (no result: Shiga toxin inh, Cycloheximide cs)
O=C(CSC1=NS(=O)(=O)c2ccccc21)Nc1ccccc1	FMDV antiviral inconclusive, Sm TGR block 2.5µM
COC(=O)C(N)Cc1ccc(O)cc1 (stereo not given)	none
CCN(CC)S(=O)(=O)c1cccc(NC(=O)COC(=O)/C=C/c2ccco2)c1	Sm TGR block 22µM
CC(=O)Nc1ccc2nc(NC(=O)CS(=O)(=O)c3ccccc3)sc2c1	none (no result: Shiga toxin inh, Cycloheximide cs)
Cc1ccc(C(=O)OCC(=O)NCCNC(=O)COC(=O)c2ccc(C)s2)s1	none (no result: Shiga toxin inh, Cycloheximide cs)
COCCSc1nnc(NC(=O)CSc2ccccc2)s1	none (no result: FMDV antiviral)
COc1ccc(NC(=O)CCN2C(=O)C3C4CCC(C4)C3C2=O)cc1 (stereo not given)	Cycloheximide cs 17
O=C(CSc1nc2ncc(Br)cc2[nH]1)c1cccc([N+](=O)[O-])c1	none
CCNc1ccc(-c2nc(-c3ccco3)no2)cc1[N+](=O)[O-]	none (no result: Shiga toxin inh, Cycloheximide cs)
CCc1ccc(NC(=O)CN2C(=O)C(c3ccc(Cl)cc3)=NC23CCCCC3)cc1	none (no result: Shiga toxin inh, Cycloheximide cs)
CCCNC(=O)C1CC2Cn3c(nc4ccccc43)C2N1C (stereo not given)	Sm TGR block 40µM (no result: Shiga toxin inh, Cycloheximide cs)
Cn1c(=O)oc2cc(S(=O)(=O)N3CCCC(C(=O)N4CCN(c5ccc(F)cc5)CC4)C3)ccc21 (stereo not given)	FMDV antiviral inconclusive (no result: Shiga toxin inh, Cycloheximide cs)
CC(=O)Nc1ncc(Cc2cccc(Cl)c2Cl)s1	none (no result: Sm TGR block)
Cc1ccc(C(=O)Nc2nc(=O)n(C(=O)c3ccccc3C)s2)cc1	none
Fc1ccc(/C=N/Nc2nccnc2Cl)cc1	Shiga toxin inh 96, Cycloheximide cs 40
CCCc1cc(C(=O)Nc2cccc(Cl)c2C)no1	Shiga toxin inh 65.8, Cycloheximide cs 52.2
O=C(C[n+]1cc(Br)cc(Br)c1)c1cccc([N+](=O)[O-])c1	Sm TGR block 10µM
Cc1ccc(-n2c(CCC(=O)O)ccc2-c2cccs2)cc1Cl	Sm TGR block 7.94µM (no result: Shiga toxin inh, Cycloheximide cs)
COc1cc(NC(=O)CCc2c(C)nn(-c3ccc(N4CCCCC4)nn3)c2C)cc(OC)c1OC	none (no result: Shiga toxin inh, Cycloheximide cs)
CNC(=S)Nc1ccc2nc(C)c(C)nc2c1	Sm TGR block 31.6µM
Cc1ccc(CCNC(=O)CCCn2nc(C)c3c(C)n(-c4ccccc4)nc3c2=O)cc1	Sm TGR block inconclusive (no result: Shiga toxin inh, Cycloheximide cs)
Cc1ccc(OCC(=O)NCC2(N(C)C)CCCCC2)cc1C	none (no result: Shiga toxin inh, Cycloheximide cs)
Cc1cc2nn(-c3cccc4ccccc34)nc2cc1N	Shiga toxin inh 44, Cycloheximide cs 22
O=C(c1ccc(Cl)cc1)c1cnc(-c2ccccc2)s1	none
Cc1ccc(S(=O)(=O)N2CC2(C)CCl)cc1 (stereo not given)	Sm TGR block 50µM
Cc1cccc(NS(=O)(=O)c2ccc3c(c2)[C@H]2C=CC[C@H]2[C@@H](c2ccc(F)cc2)N3)c1	none (no result: Shiga toxin inh, Cycloheximide cs)
CC(C)C(=O)Nc1nnc(SCc2cccc(F)c2)s1	Shiga toxin inh 49, Cycloheximide cs 14
COc1ccc(OC)c(CCNC(=O)Cc2ccc(NC(=O)C3=C(C)OCCS3)cc2)c1	none (no result: Shiga toxin inh, Cycloheximide cs, Sm TGR block)
O=C(O)CSc1nnc(-c2cccs2)n1-c1ccc(Cl)cc1	none
O=C(Cc1cc(=O)[nH]c(=O)[nH]1)N1CCN(CCO)CC1	Sm TGR block 32µM
Cc1cc(C)n(-c2nc(-c3cccc(Cl)c3)cs2)n1	Cycloheximide cs 23
Cc1ccc(-n2c(CCC(=O)O)ccc2-c2cccs2)cc1	Shiga toxin inh 97.2, Cycloheximide cs 25.1, Sm TGR block 12.6µM
CSc1cccc(CNC(=O)C2CCC(=O)N(Cc3cccc(C(F)(F)F)c3)C2)c1 (stereo not given)	Shiga toxin inh 85.9, Cycloheximide cs 22.5
COc1ccc(CCNC(=O)CCc2c(C)nc3c(c(C)nn3-c3ccccc3)c2C)c(OC)c1	none (no result: Shiga toxin inh, Cycloheximide cs)
O=C(CCl)N1N=C(c2ccco2)CC1c1cccs1 (stereo not given)	FMDV antiviral inconclusive, Sm TGR block 3.16µM
COC(=O)CSC1=NS(=O)(=O)c2ccccc21	FMDV antiviral inconclusive, Sm TGR block 2.5µM
CCOc1ccc(CCNC(=O)Cc2ccc(NC(=O)C3=C(C)OCCS3)cc2)cc1	Shiga toxin inh 47
Cc1ccc2nc(-c3cccc(NC(=O)CSc4ccc(Cl)cc4)c3)oc2c1	none (no result: Shiga toxin inh, Cycloheximide cs)
Cc1ccc(-n2nc3cc(C)c(N)cc3n2)cc1	Shiga toxin inh 96, Cycloheximide cs 53
Cc1sc(NC(=O)c2ccccc2F)c(CN2CCCCC2)c1C	Shiga toxin inh 127, Cycloheximide cs 50
Cc1ccc(CNC(=O)C2CC3Cn4c(nc5cc(Cl)c(Cl)cc54)C3N2C)o1 (stereo not given)	Sm TGR block 45µM
O=[N+]([O-])c1ccc(-n2nnnc2-c2ccccc2)cc1	none
C[C@@H](NC(=O)CN(c1ccccc1)S(=O)(=O)N(C)C)c1ccccc1	none (no result: Shiga toxin inh, Cycloheximide cs)
Cc1c(NC(=S)NC(=O)c2cc3ccccc3o2)cccc1C(=O)O	Shiga toxin inh 76, Cycloheximide cs 54, Sm TGR block inconclusive
O=C(CCc1nnc(C2(c3ccc(Cl)cc3)CCC2)o1)N1CCCC1	Shiga toxin inh 75, Cycloheximide cs 25
CCN(CC)CC(=O)N1CCCC(C(=O)c2ccccc2OC)C1 (stereo not given)	none
C=CC(C1=CC(=O)C(OC)=C(OC)C1=O)c1ccccc1 (stereo not given)	FMDV antiviral 25µM (no result: Shiga toxin inh, Cycloheximide cs, Sm TGR block)
CCOc1ccc(S(=O)(=O)NCCc2sc3nc(-c4ccc(F)cc4)nn3c2C)cc1	none (no result: Shiga toxin inh, Cycloheximide cs)
S=C(Nc1ccc(Cl)cc1Cl)N1CCCCC1	Cycloheximide cs 17
COc1ccccc1C(=O)C1CCCN(C(=O)Nc2ccccc2F)C1 (stereo not given)	Shiga toxin inh 73, Cycloheximide cs 28
CCOC(=O)c1sc(=S)n(C)c1NC(=O)c1ccc(C(C)(C)C)cc1	FMDV antiviral 25.1µM
O=C(CCl)NN=C(c1ccccc1)c1ccccc1	FMDV antiviral 25µM, Sm TGR block 11µM
C/C(=N\NC(=O)c1ccccc1OCCOc1ccccc1)c1ccccc1F	none (no result: Shiga toxin inh, Cycloheximide cs)
CC(=O)c1cccc(NC(=O)CSc2ccc(-c3sc(C)nc3C)nn2)c1	FMDV antiviral inconclusive
O=[N+]([O-])c1ccc(-n2nnnc2-c2ccccc2)c([N+](=O)[O-])c1	FMDV antiviral 32µM, Sm TGR block 18µM
CCOC(=O)c1cc(OC(=O)c2ccccc2F)n(-c2ccccc2)n1	none (no result: Shiga toxin inh, Cycloheximide cs)
Cc1ccc(NC(=O)N2CCCC2)cc1Cl	Shiga toxin inh 84, Cycloheximide cs 38
CCCCN(C(=O)c1cc(-c2ccco2)nc2ccccc12)c1c(N)n(CCC)c(=O)[nH]c1=O	Sm TGR block inconclusive (no result: Shiga toxin inh, Cycloheximide cs)
